Data from PubChem BioAssay AID1159580 (chemical genetic matrix, 2015).
Screen size: about 5,500 compounds; about 2,000 (36%) were called active. Inconclusive results (about 18%) are left out. No stated cut-off is given here; in the data, active means normalized growth mostly below about 0.91 (no sharp cut-off); inconclusive means no clear call, values can overlap the other calls; inactive means mostly above about 0.92. The list shows a part of the results.

Experiment: chemical genetic growth profiling, strain panel (AID 1159580);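 further: tested at 20 µM; growth read once vehicle control cultures reached saturation at 30 °C; 1 = growth at the plate median or of vehicle wells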
Conditions: growth OD

Measured: normalized growth

COc1cc(N)c(Cl)cc1C(=O)NC1CCN(Cc2ccccc2)CC1
inactive: S. cerevisiae deletion strains, locus YJR043C, strain POL32, stronger effect = lower value 0.985 | S. cerevisiae deletion strains, locus YJR075W, strain HOC1, stronger effect = lower value 0.978 | S. cerevisiae deletion strains, locus YKL009W, strain mrt4, stronger effect = lower value 0.993 | S. cerevisiae deletion strains, locus YKL068W, stronger effect = lower value 0.974 | S. cerevisiae deletion strains, locus YKL085W, strain MDH1 (second series), stronger effect = lower value 0.995 | S. cerevisiae deletion strains, locus YKL085W, strain MDH1, stronger effect = lower value 0.995 | S. cerevisiae deletion strains, locus YKL160W, strain elf1, stronger effect = lower value 0.991 | S. cerevisiae deletion strains, locus YKL190W, strain CNB1, stronger effect = lower value 0.992 | S. cerevisiae deletion strains, locus YKR001C, strain vps1, stronger effect = lower value 1 | S. cerevisiae deletion strains, locus YKR026C, strain gcn3, stronger effect = lower value 0.988 | S. cerevisiae deletion strains, locus YKR091W, strain srl3, stronger effect = lower value 0.993 | S. cerevisiae deletion strains, locus YLL001W, strain dnm1, stronger effect = lower value 0.99 | S. cerevisiae deletion strains, locus YLL026W, stronger effect = lower value 0.997 | S. cerevisiae deletion strains, locus YLL041C, strain sdh2, stronger effect = lower value 0.996 | S. cerevisiae deletion strains, locus YLR027C, strain aat2, stronger effect = lower value 1 | S. cerevisiae deletion strains, locus YLR039C, strain RIC1, stronger effect = lower value 0.997 | S. cerevisiae deletion strains, locus YLR058C, strain SHM2, stronger effect = lower value 0.988 | S. cerevisiae deletion strains, locus YLR102C, strain apc9, stronger effect = lower value 0.994 | S. cerevisiae deletion strains, locus YLR221C, strain rsa3, stronger effect = lower value 0.996 | S. cerevisiae deletion strains, locus YLR258W, strain gsy2, stronger effect = lower value 0.994 | S. cerevisiae deletion strains, locus YLR262C, strain YPT6 (second series), stronger effect = lower value 1.01 | S. cerevisiae deletion strains, locus YLR262C, strain YPT6, stronger effect = lower value 0.969 | S. cerevisiae deletion strains, locus YLR268W, strain sec22, stronger effect = lower value 0.935 | S. cerevisiae deletion strains, locus YLR320W, strain mms22, stronger effect = lower value 1.01 | S. cerevisiae deletion strains, locus YLR330W, strain CHS5, stronger effect = lower value 0.993 | S. cerevisiae deletion strains, locus YLR342W, strain FKS1 (second series), stronger effect = lower value 1.05 | S. cerevisiae deletion strains, locus YLR342W, strain FKS1, stronger effect = lower value 0.999 | S. cerevisiae deletion strains, locus YLR357W, strain rsc2, stronger effect = lower value 1.02 | S. cerevisiae deletion strains, locus YLR370C, strain arc18, stronger effect = lower value 0.998 | S. cerevisiae deletion strains, locus YLR371W, strain rom2, stronger effect = lower value 0.989 | S. cerevisiae deletion strains, locus YLR384C, strain iki3, stronger effect = lower value 0.993 | S. cerevisiae deletion strains, locus YLR418C, strain cdc73, stronger effect = lower value 0.968 | S. cerevisiae deletion strains, locus YML016C, strain PPZ1, stronger effect = lower value 1 | S. cerevisiae deletion strains, locus YML032C, strain rad52, stronger effect = lower value 0.969 | S. cerevisiae deletion strains, locus YML120C, strain ndi1, stronger effect = lower value 0.993 | S. cerevisiae deletion strains, locus YML124C, strain tub3, stronger effect = lower value 0.996 | S. cerevisiae deletion strains, locus YMR058W, strain fet3, stronger effect = lower value 1 | S. cerevisiae deletion strains, locus YMR078C, strain ctf18, stronger effect = lower value 0.986 | S. cerevisiae deletion strains, locus YMR125W, strain sto1, stronger effect = lower value 0.988 | S. cerevisiae deletion strains, locus YMR129W, stronger effect = lower value 1 | S. cerevisiae deletion strains, locus YMR205C, strain PFK2, stronger effect = lower value 0.997 | S. cerevisiae deletion strains, locus YMR223W, strain ubp8, stronger effect = lower value 1.04 | S. cerevisiae deletion strains, locus YMR231W, strain pep5, stronger effect = lower value 0.985 | S. cerevisiae deletion strains, locus YMR263W, strain SAP30, stronger effect = lower value 0.978 | S. cerevisiae deletion strains, locus YMR307W, strain GAS1, stronger effect = lower value 1.09 | S. cerevisiae deletion strains, locus YNL067W, strain RPL9B, stronger effect = lower value 0.969 | S. cerevisiae deletion strains, locus YNL071W, strain lat1, stronger effect = lower value 0.997 | S. cerevisiae deletion strains, locus YNL128W, strain TEP1, stronger effect = lower value 0.984 | S. cerevisiae deletion strains, locus YNL153C, strain GIM3, stronger effect = lower value 0.985 | S. cerevisiae deletion strains, locus YNL209W, strain ssb2, stronger effect = lower value 1.01 | S. cerevisiae deletion strains, locus YNL233W, strain BNI4, stronger effect = lower value 0.99 | S. cerevisiae deletion strains, locus YNL248C, strain rpa49, stronger effect = lower value 0.991 | S. cerevisiae deletion strains, locus YNL250W, strain rad50, stronger effect = lower value 1 | S. cerevisiae deletion strains, locus YNL271C, strain bni1, stronger effect = lower value 0.995 | S. cerevisiae deletion strains, locus YNL298W, strain CLA4, stronger effect = lower value 0.974 | S. cerevisiae deletion strains, locus YNL307C, strain MCK1, stronger effect = lower value 0.977 | S. cerevisiae deletion strains, locus YNL322C, strain KRE1 (second series), stronger effect = lower value 0.994 | S. cerevisiae deletion strains, locus YNL322C, strain KRE1, stronger effect = lower value 0.991 | S. cerevisiae deletion strains, locus YNR049C, strain mso1, stronger effect = lower value 0.997 | S. cerevisiae deletion strains, locus YNR052C, strain pop2, stronger effect = lower value 0.993 | S. cerevisiae deletion strains, locus YOL006C, strain TOP1, stronger effect = lower value 0.933 | S. cerevisiae deletion strains, locus YOL012C, strain htz1 1.69 | S. cerevisiae deletion strains, locus YOL147C, strain pex11, stronger effect = lower value 0.996 | S. cerevisiae deletion strains, locus YOR001W, strain rrp6, stronger effect = lower value 0.996 | S. cerevisiae deletion strains, locus YOR061W, strain CKA2, stronger effect = lower value 0.994 | S. cerevisiae deletion strains, locus YOR069W, strain VPS5, stronger effect = lower value 0.989 | S. cerevisiae deletion strains, locus YOR070C, strain gyp1, stronger effect = lower value 0.997 | S. cerevisiae deletion strains, locus YOR080W, strain dia2, stronger effect = lower value 1.01 | S. cerevisiae deletion strains, locus YOR083W, strain WHI5, stronger effect = lower value 1 | S. cerevisiae deletion strains, locus YOR106W, strain vam3, stronger effect = lower value 1 | S. cerevisiae deletion strains, locus YOR136W, strain idh2, stronger effect = lower value 0.996 | S. cerevisiae deletion strains, locus YOR144C, strain elg1, stronger effect = lower value 0.982 | S. cerevisiae deletion strains, locus YOR184W, strain ser1, stronger effect = lower value 0.965 | S. cerevisiae deletion strains, locus YOR265W, strain rbl2, stronger effect = lower value 0.998 | S. cerevisiae deletion strains, locus YOR270C, strain vph1, stronger effect = lower value 1.02 | S. cerevisiae deletion strains, locus YOR290C, strain snf2, stronger effect = lower value 0.984 | S. cerevisiae deletion strains, locus YOR316C, strain cot1, stronger effect = lower value 0.963 | S. cerevisiae deletion strains, locus YPL051W, strain arl3, stronger effect = lower value 0.993 | S. cerevisiae deletion strains, locus YPL055C, strain LGE1, stronger effect = lower value 0.976 | S. cerevisiae deletion strains, locus YPL078C, strain atp4, stronger effect = lower value 0.995 | S. cerevisiae deletion strains, locus YPL106C, strain sse1, stronger effect = lower value 0.99 | S. cerevisiae deletion strains, locus YPL240C, strain hsp82, stronger effect = lower value 0.999 | S. cerevisiae deletion strains, locus YPL241C, strain CIN2, stronger effect = lower value 0.998 | S. cerevisiae deletion strains, locus YPR119W, strain clb2, stronger effect = lower value 0.985 | S. cerevisiae deletion strains, locus YPR141C, strain kar3, stronger effect = lower value 0.986 | S. cerevisiae deletion strains, locus YPR163C, strain tif3, stronger effect = lower value 0.986 | S. cerevisiae deletion strains, locus YPR167C, strain met16, stronger effect = lower value 0.983 | S. cerevisiae deletion strains, strain wtn01, stronger effect = lower value 0.949 | S. cerevisiae strains, strain wild type, stronger effect = lower value 1
